Measurements from PubChem BioAssay.
Active and inactive are the calls of the source.

Columns and labels:
Albumin (Bos taurus) = Albumin (Bos taurus) (UniProt P02769); test: bovine serum albumin binders on microarray, profiling panel, artefact control for SMM control protein annotation, biochemical, small-molecule microarray, Alexa647 label, 635/667 nm fluorescence (AID 1118); conditions: BSA-A647 binding, fluorescence 635 nm, higher = more signal;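 note: score merges 667 nm emission intensity and signal-to-noise per printed compound spot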
[1] = small-molecule microarray binders of probe aXIP, primary screen, biochemical, NeuroSMM set, 635/667 nm fluorescence (AID 1119); conditions: higher = more signal, called active from +8 up or from −8 down;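 note: probe is the protein aXip251-270 applied at 1 µg/mL to compound-printed slides; binding of probe to printed compounds measured as 667 nm fluorescence plus signal to noise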
[2] = small-molecule binders of probe aNOTCH3, primary screen, biochemical, small-molecule microarray, 635/667 nm fluorescence (AID 1120); conditions: higher = more signal;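 note: probe is a biotin-tagged antibody raised against NOTCH3 rather than NOTCH3 protein; score merges spot fluorescence near 667 nm with spot signal to noise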
[3] = small-molecule binders of probe aNOTCH2, primary screen, biochemical, small-molecule microarray, 635/667 nm fluorescence (AID 1121); conditions: higher = more signal;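 note: score merges feature fluorescence read at 667 nm with its signal to noise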
[4] = molecular target: Carbonic anhydrase 2 (Homo sapiens) (UniProt P00918); test: CAII small-molecule binders, profiling panel, biochemical, small-molecule microarray, Alexa647-labelled CAII (AID 1122); conditions: CAII-A647 binding fluorescence, higher = more signal
[5] = COS7 lysate on small-molecule microarray, probe aHis, 635 nm (AID 1123); conditions: COS7 cell lysate, fluorescence, higher = more signal;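 note: z-score combines 667nm fluorescence intensity with signal-to-noise per printed compound spot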
[6] = compound binding in COS7 lysate, probe aLAP1, primary screen, cell lysate, small-molecule microarray (AID 1124); conditions: probe aLAP1, fluorescence, higher = more signal;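 note: lysate comes from COS7 cells expressing LAP1 and is applied at 0.3 µg/mL; score merges spot fluorescence near 667 nm with signal-to-noise over triplicate slides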
Sam68 (KHDRBS1) = test: Sam68 small-molecule binders, primary screen, biochemical, small-molecule microarray, 635 nm fluorescence (AID 1125); conditions: small-molecule microarray binding, higher = more signal;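 note: score merges 667 nm channel intensity with signal to noise over triplicate slides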
[7] = tested on: Chordin-like protein 2 (CHRDL2); test: CHRDL2 small-molecule binders, primary screen, biochemical, small-molecule microarray, 635 nm fluorescence (AID 1126); conditions: small-molecule microarray binding, fluorescence 635 nm; higher = more signal;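 note: printed compound slides probed with Chrdl2 protein at 4 µg/mL for 1 h at 4 C; score merges 667 nm emission intensity with signal to noise over three replicate slides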
[8] = molecular target: Concanavalin-A (Canavalia ensiformis) (UniProt P02866); test: ConA small-molecule binders, primary screen, artefact control for SMM control protein annotation, biochemical, small-molecule microarray, Alexa647 label, 635 nm (AID 1127); conditions: ConA-A647 binding fluorescence, higher = more signal;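 note: z combines 667 nm emission intensity with signal-to-noise across three replicate slides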
[9] = anti-His antibody binders, primary screen, artefact control for SMM control protein annotation, biochemical, small-molecule microarray, 635 nm fluorescence (AID 1128); conditions: anti-His Alexa647 antibody binding, higher = more signal;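 note: score merges feature fluorescence with signal-to-noise for each printed compound spot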
[10] = tested on: Human papillomavirus type 1a E7 protein (residues 1-88); test: HPV1a E7 small-molecule binders, primary screen, biochemical, small-molecule microarray, residues 1-88, 635 nm (AID 1129); conditions: small-molecule microarray binding, fluorescence 635 nm; higher = more signal
[11] = molecular target: Focal adhesion kinase 1 (Homo sapiens) (UniProt Q05397); test: small-molecule microarray binders of FAK, primary screen, biochemical, 635/667 nm fluorescence, BSA, DTT (AID 1130); conditions: PTK2 binding, 635 nm fluorescence, higher = more signal;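 note: composite of spot emission at 667 nm and signal to noise over triplicate slides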
[12] = tested on: Fibrinogen (Alexa647-labelled); test: fibrinogen binders on compound microarrays, profiling panel, artefact control for SMM control-protein annotation, biochemical, small-molecule microarray, 635/667 nm fluorescence (AID 1131); conditions: fibrinogen-A647 binding fluorescence, higher = more signal;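 note: z-score merges 667 nm fluorescence with per-spot signal-to-noise over triplicate slides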
[13] = molecular target: Follistatin (Homo sapiens) (UniProt P19883); test: follistatin binders on small-molecule microarrays, primary screen, biochemical, small-molecule microarray, 635/667 nm fluorescence (AID 1132); conditions: FST binding, 635 nm fluorescence, higher = more signal
[14] = molecular target: Fibroblast growth factor 2 (Homo sapiens) (UniProt P09038); test: FGF2 binders on small-molecule microarrays, primary screen, biochemical, small-molecule microarray, 635/667 nm fluorescence (AID 1133); conditions: small-molecule microarray binding, FGF2, fluorescence 635/667; higher = more signal
[15] = mitochondrial membrane potential change in A549 cells, profiling panel, cell-based, JC-1 fluorescence, basal, 24 h, 100 nL (AID 1138); conditions: higher = more signal;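 note: A549 lung adenocarcinoma cells under basal conditions with no added stimulus; test concentration not given here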
Lefty1 = Lefty1 binders on small-molecule microarrays, primary screen, biochemical, small-molecule microarray, 635/667 nm fluorescence (AID 1139); conditions: small-molecule microarray binding, fluorescence 635/667; higher = more signal
[16] = tested on: wheat germ agglutinin (Triticum aestivum), Alexa647-labelled; test: wheat germ agglutinin binders on compound microarrays, profiling panel, artefact control for SMM control-protein annotation, biochemical, small-molecule microarray, 635/667 nm fluorescence (AID 1140); conditions: WGA-A647 binding, 635 nm fluorescence, higher = more signal;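 note: score merges 667 nm feature emission with signal to noise over triplicate slides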
[17] = molecular target: Luciferin 4-monooxygenase (Photinus pyralis) (UniProt P08659); test: firefly luciferase enzyme inhibitors, primary screen, biochemical, luminescence, purified enzyme, 2006 set (AID 1141); conditions: SteadyGlo luminescence, 30 min, higher = more signal, called active from +8 up or from −8 down;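 note: cell-free assay with purified firefly luciferase at 100 ng per well in PBS; test concentration not given here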
Luciferin 4-monooxygenase (Photinus pyralis), sequence (P08659 whole entry, looked up): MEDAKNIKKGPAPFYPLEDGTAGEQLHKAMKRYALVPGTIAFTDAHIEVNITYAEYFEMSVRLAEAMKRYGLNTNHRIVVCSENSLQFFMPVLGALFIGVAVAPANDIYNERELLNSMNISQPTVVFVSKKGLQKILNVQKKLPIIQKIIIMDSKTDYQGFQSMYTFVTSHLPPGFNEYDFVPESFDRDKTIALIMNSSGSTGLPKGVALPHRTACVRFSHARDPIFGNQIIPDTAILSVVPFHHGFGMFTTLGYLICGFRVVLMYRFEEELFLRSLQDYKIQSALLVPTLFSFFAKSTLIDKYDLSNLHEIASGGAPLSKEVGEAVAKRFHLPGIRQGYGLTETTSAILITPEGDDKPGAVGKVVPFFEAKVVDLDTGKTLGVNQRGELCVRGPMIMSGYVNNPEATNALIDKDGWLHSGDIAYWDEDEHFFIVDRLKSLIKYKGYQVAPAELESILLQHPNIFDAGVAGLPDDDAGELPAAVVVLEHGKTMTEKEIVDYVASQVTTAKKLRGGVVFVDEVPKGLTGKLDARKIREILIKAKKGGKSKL

Concanavalin-A (Canavalia ensiformis), sequence (P02866 whole entry, looked up): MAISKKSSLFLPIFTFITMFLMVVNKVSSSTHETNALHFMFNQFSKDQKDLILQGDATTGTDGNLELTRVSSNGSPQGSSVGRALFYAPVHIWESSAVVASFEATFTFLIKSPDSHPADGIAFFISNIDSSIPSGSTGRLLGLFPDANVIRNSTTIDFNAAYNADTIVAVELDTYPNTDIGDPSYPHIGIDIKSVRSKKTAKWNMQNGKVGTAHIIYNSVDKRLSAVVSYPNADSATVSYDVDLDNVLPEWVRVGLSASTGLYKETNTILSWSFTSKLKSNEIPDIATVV
Focal adhesion kinase 1 (Homo sapiens), sequence (Q05397 whole entry, looked up): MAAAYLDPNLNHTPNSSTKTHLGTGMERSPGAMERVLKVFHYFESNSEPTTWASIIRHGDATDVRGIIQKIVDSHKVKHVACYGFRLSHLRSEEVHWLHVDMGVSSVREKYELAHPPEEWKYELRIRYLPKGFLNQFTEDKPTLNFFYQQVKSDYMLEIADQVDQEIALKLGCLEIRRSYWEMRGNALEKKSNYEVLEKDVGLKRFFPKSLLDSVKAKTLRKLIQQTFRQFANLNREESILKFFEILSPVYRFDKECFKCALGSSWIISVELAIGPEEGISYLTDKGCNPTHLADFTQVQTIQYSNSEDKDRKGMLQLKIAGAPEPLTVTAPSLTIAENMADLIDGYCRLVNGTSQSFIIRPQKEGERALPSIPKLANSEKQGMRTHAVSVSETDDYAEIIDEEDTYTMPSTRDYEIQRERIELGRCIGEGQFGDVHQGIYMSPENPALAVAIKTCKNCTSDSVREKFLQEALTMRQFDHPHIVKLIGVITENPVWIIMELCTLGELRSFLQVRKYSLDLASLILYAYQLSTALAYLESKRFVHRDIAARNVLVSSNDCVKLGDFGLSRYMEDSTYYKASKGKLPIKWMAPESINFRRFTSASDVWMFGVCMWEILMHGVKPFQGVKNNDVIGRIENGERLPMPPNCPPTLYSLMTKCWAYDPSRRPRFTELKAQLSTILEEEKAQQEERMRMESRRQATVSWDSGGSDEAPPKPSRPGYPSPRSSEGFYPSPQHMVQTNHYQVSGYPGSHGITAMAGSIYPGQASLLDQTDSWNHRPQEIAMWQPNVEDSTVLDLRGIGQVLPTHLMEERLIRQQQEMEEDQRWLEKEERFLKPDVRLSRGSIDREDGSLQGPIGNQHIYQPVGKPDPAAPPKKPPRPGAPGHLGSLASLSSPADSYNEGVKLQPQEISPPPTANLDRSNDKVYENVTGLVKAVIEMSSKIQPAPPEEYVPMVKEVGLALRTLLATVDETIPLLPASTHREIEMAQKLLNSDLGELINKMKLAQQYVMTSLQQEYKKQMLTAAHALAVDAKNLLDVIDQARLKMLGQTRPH
Albumin (Bos taurus), sequence (P02769 whole entry, looked up): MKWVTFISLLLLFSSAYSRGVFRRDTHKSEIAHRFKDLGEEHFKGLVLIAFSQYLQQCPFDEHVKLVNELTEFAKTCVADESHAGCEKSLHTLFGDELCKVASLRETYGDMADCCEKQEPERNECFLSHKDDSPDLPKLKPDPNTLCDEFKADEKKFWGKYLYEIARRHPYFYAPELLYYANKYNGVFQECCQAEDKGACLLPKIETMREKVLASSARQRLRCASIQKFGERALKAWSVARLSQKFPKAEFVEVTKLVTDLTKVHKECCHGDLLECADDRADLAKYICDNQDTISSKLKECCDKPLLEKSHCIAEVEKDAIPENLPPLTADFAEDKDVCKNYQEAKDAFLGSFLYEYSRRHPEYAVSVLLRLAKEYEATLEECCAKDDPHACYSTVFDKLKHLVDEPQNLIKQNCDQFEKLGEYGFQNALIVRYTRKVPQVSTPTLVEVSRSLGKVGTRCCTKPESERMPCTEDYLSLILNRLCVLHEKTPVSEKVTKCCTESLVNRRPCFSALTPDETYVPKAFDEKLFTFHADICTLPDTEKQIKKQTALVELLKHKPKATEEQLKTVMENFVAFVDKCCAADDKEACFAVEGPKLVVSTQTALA
Fibroblast growth factor 2 (Homo sapiens), sequence (P09038 whole entry, looked up): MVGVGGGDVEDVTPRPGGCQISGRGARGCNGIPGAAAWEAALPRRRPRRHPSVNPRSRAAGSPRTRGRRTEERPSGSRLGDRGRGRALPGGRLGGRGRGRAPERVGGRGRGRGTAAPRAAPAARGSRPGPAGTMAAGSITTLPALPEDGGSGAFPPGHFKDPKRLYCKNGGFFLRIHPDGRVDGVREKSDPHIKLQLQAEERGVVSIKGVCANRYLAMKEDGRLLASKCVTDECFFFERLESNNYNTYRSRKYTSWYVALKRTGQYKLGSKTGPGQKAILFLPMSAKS
Follistatin (Homo sapiens), sequence (P19883 whole entry, looked up): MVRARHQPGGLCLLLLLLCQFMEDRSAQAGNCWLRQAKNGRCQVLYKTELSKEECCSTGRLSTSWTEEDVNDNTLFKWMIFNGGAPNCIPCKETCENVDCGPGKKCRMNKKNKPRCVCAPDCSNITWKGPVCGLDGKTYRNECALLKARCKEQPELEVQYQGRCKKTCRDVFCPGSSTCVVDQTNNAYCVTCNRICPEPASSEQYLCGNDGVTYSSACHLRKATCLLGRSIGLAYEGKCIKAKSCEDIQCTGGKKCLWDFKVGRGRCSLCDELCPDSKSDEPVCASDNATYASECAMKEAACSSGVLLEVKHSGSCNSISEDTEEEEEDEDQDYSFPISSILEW

| Compound | composite z-score (Albumin (Bos taurus)) | composite Z-score [1] | composite z-score [2] | composite z-score [3] | composite z-score [4] | composite z-score [5] | composite z-score [6] | composite z-score (Sam68 (KHDRBS1)) | composite z-score [7] | composite z-score [8] | composite z-score [9] | composite z-score [10] | composite z-score [11] | composite z-score [12] | composite z-score [13] | composite z-score [14] | z-score [15] | composite z-score (Lefty1) | composite z-score [16] | z-score [17] |
| --- | --- | --- | --- | --- | --- | --- | --- | --- | --- | --- | --- | --- | --- | --- | --- | --- | --- | --- | --- | --- |
| CCCCCN1CC=CC23O[C@@H]4C=CCOC(=O)[C@@H]4[C@H]2C(=O)N(CCCCCCO)[C@@H]3C1=O (stereo not given in full) | 0.798 | 0.401 (inactive) | -0.306 | -0.0811 | 0.81 | 0.629 | 0.902 | -0.662 | -1.21 | -0.367 | 0.309 | -0.381 | -0.236 | -1.04 | -2.23 | -1.49 | 0.421 | -1.05 | -0.416 | 0.294 (inactive) |
| C[C@@H](c1ccccc1)N1C(=O)[C@H]2[C@H]3[C@H](O)[C@H](O)CC(=NNC(=O)OCc4ccccc4)[C@H]3CC[C@H]2C1=O | 0.3 | 0.281 (inactive) | -0.046 | -0.0978 | -0.112 | 0.947 | 0.221 | -0.495 | 0.13 | 0.0811 | 0.496 | -0.387 | -0.048 | 0.253 | -0.351 | 0.0573 | -0.118 | -0.211 | -0.105 | 0.502 (inactive) |
| COCCNC(=O)OCC1CCCC2(CC(OC(=O)NCCc3ccc(F)cc3)CC(CCC(=O)N[C@@H](C)C(=O)OC)O2)O1 (stereo not given in full) | 0.456 | -0.126 (inactive) | 0.0228 | -0.144 | 0.245 | 0.292 | -0.0037 | 1.3 | 0.581 | 0.769 | 1 | 1.12 | 0.104 | 0.895 | 1.26 | 1.18 | 1.28 | 0.969 | 0.618 | 0.349 (inactive) |
| Cc1ccc(F)cc1S(=O)(=O)N[C@@H]1CCN(Cc2ccc(CC(C)C)cc2)C1 | 0.118 | -0.316 (inactive) | -0.249 | -0.208 | 0.013 | 0.193 | 0.172 | 0.499 | 0.266 | -1.47 | -0.016 | -0.381 | 0.132 | 0.129 | 0.111 | -0.367 | -0.391 | 0.163 | 0.0831 | 0.886 (inactive) |
| O=C1[C@H]2[C@H]3[C@H](O)[C@H](O)CC(=NOCc4ccccc4)[C@@H]3CC[C@H]2C(=O)N1Cc1ccccc1 | 0.55 | -0.119 (inactive) | -0.0043 | -0.14 | 0.251 | -0.256 | -0.355 | 0.598 | 0.417 | -0.0677 | -0.0529 | 0.719 | 0.166 | -0.757 | 0.371 | 0.47 | -0.806 | 0.597 | 0.0885 | 1.09 (inactive) |
| COC(=O)[C@@]1(Cc2ccc(F)cc2)[C@H]2c3cc(C(=O)N(C)C)n(Cc4ccc(OC)c(OC)c4)c3C[C@H]2CN1C(=O)c1ccccc1 | 0.378 | 0.206 (inactive) | 0.194 | 0.265 | 0.866 | 0.383 | -0.253 | -0.309 | 0.106 | -0.189 | 0.835 | -0.267 | 1.71 | 0.661 | -0.405 | -0.346 | 0.362 | -0.614 | 0.63 | 1.22 (inactive) |
| CO[C@@H]1COC(=O)[C@@H]2CCCN2C(=O)[C@@H](C)COC(=O)[C@H](COCc2ccccc2)NC(=O)CC=C[C@H]1C | 0.0307 | -0.413 (inactive) | -0.059 | -0.147 | 0.12 | 1.35 | -0.0015 | 0.813 | 0.611 | 0.379 | 0.284 | 0.692 | 0.0252 | 0.385 | 0.421 | 0.27 | -0.714 | 0.698 | -0.07 | 0.951 (inactive) |
| O=C1[C@H]2[C@H]3[C@H](O)[C@H](O)CC(=NO[C@@H]4O[C@H](CO)[C@@H](O)[C@H](O)[C@H]4O)[C@@H]3CC[C@H]2C(=O)N1Cc1ccc2c(c1)OCO2 | -0.037 | 0.484 (inactive) | -0.004 | -0.18 | 0.376 | 0.542 | -0.211 | 0.907 | 0.538 | 0.211 | 0.715 | 0.782 | 0.293 | 0.78 | 0.449 | 0.289 | -0.789 | 0.716 | 0.63 | 0.949 (inactive) |
| CN1C(=O)[C@@]2(CCC(=O)OC(C)(C)C)N=C(c3ccc(OCCCO)cc3)O[C@H]2c2ccccc21 | 0.498 | -0.428 (inactive) | -0.0694 | -0.165 | 0.337 | 2.38 | 0.176 | 1.27 | 0.0811 | 1.09 | 1.87 | 1.17 | 0.102 | 0.411 | 1.36 | 0.611 | 1.33 | 0.369 | 0.761 | -2.62 (inactive) |
| CCOC(=O)NN=C1C[C@@H](O)[C@@H](O)[C@@H]2[C@@H]3C(=O)N(C(C)(C)C)C(=O)[C@@H]3CC[C@@H]12 | -0.422 | 0.136 (inactive) | -0.0328 | -0.14 | -1.23 | -0.443 | 0.171 | -0.605 | -0.63 | -0.651 | -0.889 | -0.461 | 0.291 | -0.417 | -0.686 | 0.638 | 0.0179 | -0.519 | -1.19 | 0.413 (inactive) |
| COCCCNC(=O)[C@@]1(Sc2ccc(C)cc2)CC(=O)N(Cc2ccccc2)[C@@H]1c1ccc(CO)cc1I | 0.757 | 0.394 (inactive) | -0.178 | 0.0079 | 0.688 | 0.987 | 0.791 | -0.249 | -0.527 | -1.27 | 0.101 | 0.264 | -0.303 | -0.154 | -0.191 | -0.376 | 1.63 | -1.13 | -0.308 | -0.848 (inactive) |
